NS1 inh = inhibitors of influenza NS1 protein function; Potency, µM (doses to about 46.1 µM), without a hit: at the highest dose activity, positive = more growth; 270,000 compounds, 0.4% hits; AID 2326; calls by dose curve; note: potency is the fitted concentration of half-maximal effect; actives are rising curves; nearly all actives have a fitted effect of over 50% in size
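Recovery from NS1-induced slow growth read by OD600 in budding yeast switched to galactose assay medium (pH 6.0, -URA) at 1:100 dilution. Compound 23 nl per well; the matching strain lacking NS1 serves as control.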
Pf growth 48h = P. falciparum growth inhibition at 48 hours (one generation); Potency, µM (highest dose often 28.7 µM), for the others: at the top dose activity change, negative = inhibition, actives largely listed as inhibitors; P. falciparum luciferase growth in erythrocytes, 48 h; 310,000 compounds, 5.9% hits; note: potency is the fitted concentration of half-maximal effect; % is set by controls: 0 for no effect and ±100 for the full control effect
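Luciferase-expressing P. falciparum in infected erythrocytes (2% hematocrit, 0.1% parasitemia final) in RPMI 1640/0.5% Albumax were exposed to compound for 48 hours at 37 C, 5% CO2; growth read as luminescence.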
Pf growth 96h = P. falciparum growth inhibition at 96 hour, primary screen for plastid delayed-death inhibitors | Potency, µM (highest dose often 28.7 µM), inactives show at the top dose activity change, negative = inhibition, most hits filed as inhibitors | P. falciparum luciferase reporter growth, 96 h | 320,000 compounds, 6.9% hits; note: potency is the fitted concentration of half-maximal effect; % is set by controls: 0 for no effect and ±100 for the full control effect
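Cell-based qHTS: luciferase-tagged P. falciparum in erythrocytes (2% hematocrit, 0.05% parasitemia final) incubated with compounds for 96 hours, 37 C, 5% CO2; luciferase detection reagent then added and luminescence measured.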
CHX counter = counter-screen hit for Shiga toxin inhibitors, cycloheximide; max response, %; cell reporter, cycloheximide protein synthesis inhibition counterscreen; AID 2314; 300,000 compounds, 12% hits; in the data active = max response mostly above about 13%, no sharp cut-off; inactive = mostly below about 14%; note: read at 38.3 µM for the half of the compounds with a filed dose; 0% is about no effect
Shiga toxin inh = inhibitors of Shiga toxin in Vero cells. AID 2315. inhibition, % at 38.7 µM. Vero cells, Shiga toxin protein synthesis inhibition reporter. 290,000 compounds, 9.2% hits; in the data active = inhibition mostly above about 28%, no sharp cut-off; inactive = mostly below about 43%; note: 0% is about no effect
* = called active by the depositor; i = inactive; ? = inconclusive; · = not tested or not shown; [ ] = dose if it differs, or a comment. Most compounds without a hit are left out; they make up all but 21% or so of the library. Unless noted, calls come from the whole dose curve; as a rule, active = well fitted inhibition curve with a large enough effect; inconclusive = small, poorly fitted or top-dose-only effect, or another doubt; inactive = no such curve, though single readings can be large or run the other way.

SMILES	NS1 inh	Pf growth 48h	Pf growth 96h	CHX counter	Shiga toxin inh
COc1ccc(OC)c(S(=O)(=O)N(C)CC(=O)N2CCCCC2)c1	-7.9%	-10.1%	34.9%	0.4	-4.1
CCc1ccc(S(=O)(=O)/N=C2\C=C(Nc3cccc(C(=O)O)c3)C(=O)c3ccccc32)cc1	5.1%	1.65µM*	-14.3%	1.8	15.6
O=C(Nc1ccc(C(=O)N2CCCCC2)cc1)c1ccc(Br)cc1	-11.2%	?	4.15µM*	8.7	39.0
O=C(CSc1ncn[nH]1)N1c2ccccc2Sc2ccccc21	-39.2%	27.1%	-5.2%	5.9	-5.4
O=[N+]([O-])c1cccc(/C=N/Nc2nc(NCc3ccccc3)nc(N3CCOCC3)n2)c1	17.1%	?	?	-3.1	-16.1
COc1cc(NC(=O)Cc2cccs2)c(C(=O)O)cc1OC	6.2%	-0.1%	19.5%	-4.2	-6.9
O=C1Nc2ccccc2C1=Nc1cccc([N+](=O)[O-])c1	-4.4%	15.3%	11.7%	6.2	26.7*
Cc1ccc(OCC(=O)N2CCN(S(=O)(=O)c3ccccc3[N+](=O)[O-])CC2)cc1	-2.3%	9.28µM*	30.2%[5.75 µM]	-3.1	-2.4
CCCNC(=O)c1cc(-c2ccc3c(c2)OCO3)on1	-1.5%	119.1%	-6.8%	30.6*	85.9*
COc1cc(C(=O)OC(C)C(=O)NC(=O)NC2CCCCC2)ccc1OC(F)F (stereo unspecified)	·	-16.1%	17.4%	·	·
Fc1ccc(NC(=S)N2CCCc3ccccc32)cc1	-17.1%	20.8%	?	10.0	51.2*
CC1CCCN(C(=O)CCS(=O)(=O)c2cc3c(cc2Cl)NC(=O)CO3)C1 (stereo unspecified)	7.2%	18.7%	?	-0.3	0.3
COC(=O)c1c(C)[nH]c(C(=O)C(Cc2ccccc2)N(C)C)c1C (stereo unspecified)	-0.8%	2.2%	·	26.0*	95.8*
CC(=O)c1ccc2c(c1)C1C(Cl)C(Sc3ccccc3[N+](=O)[O-])CC1C(C(=O)O)N2 (stereo unspecified)	15.2%	-23.2%	2.62µM*	-3.2	-8.0
COCCN(C(=O)CC1C(=O)NCCN1CC(c1ccccc1)c1ccccc1)C(C)C (stereo unspecified)	2.6%	?	10.4µM*	-0.4	7.5
CCC(Oc1ccccc1)C(=O)Nc1cc(C)on1 (stereo unspecified)	5.0%	24.1%	?	15.2*	37.7*
CCn1c(SCC(=O)NC2CCCCC2C)nnc1-c1ccc(OC)cc1 (stereo unspecified)	-1.8%	?	?	-2.3	-19.5
O=C(Cn1c(NCCCO)nc2ccccc21)c1ccc(Cl)cc1	14.7%	?	0.0%	-1.1	0.7
O=C(CCCO)c1ccc2c(c1)OCCO2	4.0%	18.7%	1.8%	-3.6	5.0
Cc1nc(C(C)NC(=O)CCc2nnc(CCCc3ccccc3)o2)c(C)s1 (stereo unspecified)	-1.5%	-2.9%	-25.1%	31.7*	74.8*
O=C(CCn1cnc2ccccc2c1=O)Nc1nc(-c2ccc(Br)cc2)cs1	7.3%	-5.1%	9.28µM*	1.9	20.9
Cn1ccnc1SCC(=O)c1ccc(Br)cc1	-3.6%	58.5%	6.5%	38.4*	59.9*
COC(=O)c1ccc(NC(=S)NNC(=O)c2ccccc2)cc1	-1.7%	17.3%	?	25.7*	42.3
CCOc1ccc(NC(=O)CN(C)C(=O)CSCc2c(C)noc2C)cc1OCC	·	?	-0.6%	·	·
CCCOc1ccc(-c2cn3ccccc3n2)cc1	·	448.1%	?	3.0	17.8
SMILES	NS1 inh	Pf growth 48h	Pf growth 96h	CHX counter	Shiga toxin inh
CCOc1cccc(-c2cc(C(=O)N3N=C(C)CC3(O)C(F)F)c3ccccc3n2)c1 (stereo unspecified)	·	3.0%	-94.3%	13.3	-4.4
CN(CC(=O)Nc1ccccc1Cl)C(=O)COC(=O)c1cc(S(=O)(=O)N(C)C)ccc1N1CCCC1	·	9.1%	7.2%	·	·
CN(C)c1ccc(CC2C(=O)Nc3ccccc32)cc1 (stereo unspecified)	-0.6%	?	?	21.8*	49.9*
CCCc1cc(C(=O)Nc2c(C)n(C)n(-c3ccccc3)c2=O)no1	7.3%	·	9.28µM*	-3.8	21.7
O=C(N/N=C/c1cc2c(cc1Br)OCO2)c1cccnc1	·	0.0%	-18.7%	14.4	30.6
CC1(C)N=C(c2ccc(Cl)cc2)C(=O)N1	-3.0%	1.3%	5.4%	-4.9	-7.5
CC(C)(C)NC(=O)COC(=O)c1c2c(nc3ccccc13)CCC2	-31.2%	?	5.22µM*	-2.6	-2.3
Cc1ccccc1OCC(=O)N1CCCCCCC1	0.0%	-2.5%	?	1.8	27.5
Cc1ccc(-c2csc(C3=C(O)CN(NC(=O)c4ccc([N+](=O)[O-])cc4)C3=N)n2)cc1	7.7%	17.4%	10.2%	-2.1	-1.1
Nc1ccc(Oc2ccc(F)cc2)nc1	1.2%	0.1%	33.2%	-0.8	-5.2
Cc1ccccc1-c1nc(CS(=O)(=O)CC(=O)NCc2ccc(F)cc2)c(C)o1	-11.2%	16.0%	2.8%	-0.4	1.7
CCc1nc2nc(C)c(NS(=O)(=O)c3ccc(C4CCCCC4)cc3)c(=O)n2[nH]1	21.1%	-5.4%	-7.7%	-5.0	-7.5
CSc1n[nH]c(=O)n1C1CCCCC1	4.5%	1.6%	2.3%	-2.5	-15.1
C/C(=N\NC(=O)Nc1ccccc1)c1ccccc1	-18.6%	53.1%	-28.4%	20.1*	32.2
CC(C)C(=O)NC(=S)Nc1sc2c(c1C(N)=O)CCCC2	20.1%	33.5%	39.3%	24.7*	36.1*
CC(=O)Nc1sc2c(c1C(c1ccccc1)N1CCOCC1)CCCC2 (stereo unspecified)	1.5%	?	·	10.3	20.5
CCn1c(-c2ccccc2Cl)nn(CC(=O)Nc2ccc(OC)cc2)c1=S	-5.6%	12.5%	19.5%	-3.3	12.0
CC(=O)N1CCc2c(sc(NC(=O)CS(=O)(=O)c3ccc(F)cc3)c2C(N)=O)C1	·	0.0%	13.6%	·	·
CC(C)(C)SCCNC(=O)COc1ccc(Cl)cc1	-3.5%	6.0%	?	11.0*	-5.6
c1ccc(-c2nc3ccccc3nc2-c2ccccn2)nc1	6.3%	11.7%	3.0%	-0.5	12.1
COCCn1c(COc2ccc(OC)cc2)nc2ccccc21	-62.9%	35.7%	·	22.5*	48.5*
O=C(Cc1ccccc1)Nc1ccc(SC(F)F)cc1	-18.6%	123.3%	0.0%	40.9*	35.2
Cc1ccnc2nc(C(=O)OCC(=O)N3CC(C)CC(C)C3)nn12 (stereo unspecified)	·	-23.9%	29.9%	·	·
COc1ccccc1C(=O)N=C1SC2CS(=O)(=O)CC2N1c1ccccc1 (stereo unspecified)	-5.1%	23.1%	?	9.8*	22.4
CC(=O)C1=C(O)CC(c2ccccc2)CC1=NCCc1c(C)[nH]c2ccccc12 (stereo unspecified)	-7.8%	7.38µM*	-27.4%	-5.9	-18.9
COc1ccc(C(=O)Nc2nc3ccccc3s2)cc1OC	-7.0%	?	122.2%	1.4	16.2
O=C(COC(=O)c1n[nH]c2ccccc12)NC(=O)NC1CCCC1	8.5%	11.7%	·	-1.4	-16.5
COc1ccc2c(=O)c3c(=O)n(-c4ccc(C)cc4)c(-c4ccccc4)nc3oc2c1	1.1%	?	?	1.0	10.7

Bioassay records: PubChem, National Center for Advancing Translational Sciences (NCATS)
